# Source: PubChem BioAssay AID1508601 (ICCB-Longwood Screening Facility, Harvard Medical School, 2020)
# In all, about 5,700 compounds went through this assay and about 85 (1%) were called active. The sample holds actives, similar compounds and a random draw of the others, so the mix is not that of the screen. Rule as the data show it: active = p53-positive nuclei above about 36% (passing the limit was not always enough); inactive = the rest.
# Assays:
# [1] = p53 stabilisation in HPV-positive human cells, imaging, p53-positive nuclei imaging, 24 h, 48 h (AID 1508601); conditions: 24/48 h
# [2] = biological target: Cellular tumor antigen p53 (Homo sapiens) (UniProt P04637); assay: as above; conditions: 24/48 h, stronger effect = higher value
# [3] = measured here: cell number at 24 h, Library stock concentration: 80 uM
# [4] = measured here: cell number at 24 h, Library stock concentration: 400 uM
# [5] = measured here: cell number at 24 h, Library stock concentration: 2 mM
# [6] = measured here: cell number at 24 h, Library stock concentration: 10 mM
# [7] = measured here: cell number at 48 h, Library stock concentration: 80 uM
# [8] = measured here: cell number at 48 h, Library stock concentration: 400 uM
# [9] = measured here: cell number at 48 h, Library stock concentration: 2 mM
# [10] = measured here: cell number at 48 h, Library stock concentration: 10 mM
# [11] = Library stock concentration: 80 uM
# [12] = Library stock concentration: 400 uM
# [13] = Library stock concentration: 2 mM
# [14] = Library stock concentration: 10 mM
# [15] = measured here: p53 positive nuclei at 24 h, Library stock concentration: 80 uM
# [16] = measured here: p53 positive nuclei at 24 h, Library stock concentration: 400 uM
# [17] = measured here: p53 positive nuclei at 24 h, Library stock concentration: 2 mM
# [18] = measured here: p53 positive nuclei at 24 h, Library stock concentration: 10 mM
# [19] = measured here: cell number at 24 h, concentration not given here
# [20] = measured here: cell number at 48 h, concentration not given here
# [21] = measured here: p53 positive nuclei at 24 h, concentration not given here
# Cellular tumor antigen p53 (Homo sapiens), sequence (P04637 whole entry, looked up): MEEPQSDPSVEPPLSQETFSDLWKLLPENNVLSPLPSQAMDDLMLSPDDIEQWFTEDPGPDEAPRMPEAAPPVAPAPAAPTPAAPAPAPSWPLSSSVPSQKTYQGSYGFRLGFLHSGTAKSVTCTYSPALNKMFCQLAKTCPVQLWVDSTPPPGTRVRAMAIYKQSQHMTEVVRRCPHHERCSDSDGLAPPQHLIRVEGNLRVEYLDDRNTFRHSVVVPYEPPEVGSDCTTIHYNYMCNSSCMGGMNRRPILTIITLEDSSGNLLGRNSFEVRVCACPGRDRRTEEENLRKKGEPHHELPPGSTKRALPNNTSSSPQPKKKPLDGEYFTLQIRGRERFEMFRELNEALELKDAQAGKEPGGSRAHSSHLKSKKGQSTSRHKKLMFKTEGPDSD
smiles,measurement,setting,value
O=C1SC(=Cc2ccc(OCc3cccc(B(O)O)c3)cc2)C(=O)N1Cc1ccc(F)cc1,"nuclei count, normalised",[1]; [3],110%
same,"nuclei count, normalised",[1]; [4],108%
same,"nuclei count, normalised",[1]; [5],110%
same,"nuclei count, normalised",[1]; [6],110%
same,"nuclei count, normalised",[1]; [7],102%
same,"nuclei count, normalised",[1]; [8],102%
same,"nuclei count, normalised",[1]; [9],109%
same,"nuclei count, normalised",[1]; [10],113%
same,"p53-positive nuclei, normalised",[2]; [11],0.073% (inactive)
same,"p53-positive nuclei, normalised",[2]; [12],0.243% (inactive)
same,"p53-positive nuclei, normalised",[2]; [13],0.131% (inactive)
same,"p53-positive nuclei, normalised",[2]; [14],-0.221% (inactive)
same,"p53-positive nuclei, normalised",[2]; [15],0.0618%
same,"p53-positive nuclei, normalised",[2]; [16],0.065%
same,"p53-positive nuclei, normalised",[2]; [17],0.123%
same,"p53-positive nuclei, normalised",[2]; [18],-0.0586%
CCN(CC)c1ccc(C=NNC(=O)c2ccc(O)cc2)cc1,"nuclei count, normalised","[1]; measured here: cell number at 24 h, Library stock concentration: 46 uM",111%
same,"nuclei count, normalised","[1]; measured here: cell number at 24 h, Library stock concentration: 278 uM",117%
same,"nuclei count, normalised","[1]; measured here: cell number at 24 h, Library stock concentration: 1.67 mM",121%
same,"nuclei count, normalised",[1]; [6],79.3%
same,"nuclei count, normalised","[1]; measured here: cell number at 48 h, Library stock concentration: 46 uM",116%
same,"nuclei count, normalised","[1]; measured here: cell number at 48 h, Library stock concentration: 278 uM",118%
same,"nuclei count, normalised","[1]; measured here: cell number at 48 h, Library stock concentration: 1.67 mM",118%
same,"nuclei count, normalised",[1]; [10],83.6%
same,"p53-positive nuclei, normalised",[2]; Library stock concentration: 46 uM,-0.325% (inactive)
same,"p53-positive nuclei, normalised",[2]; Library stock concentration: 278 uM,-0.186% (inactive)
same,"p53-positive nuclei, normalised",[2]; Library stock concentration: 1.67 mM,-0.0464% (inactive)
same,"p53-positive nuclei, normalised",[2]; [14],1.02% (inactive)
same,"p53-positive nuclei, normalised","[2]; measured here: p53 positive nuclei at 24 h, Library stock concentration: 46 uM",-0.151%
same,"p53-positive nuclei, normalised","[2]; measured here: p53 positive nuclei at 24 h, Library stock concentration: 278 uM",-0.0898%
same,"p53-positive nuclei, normalised","[2]; measured here: p53 positive nuclei at 24 h, Library stock concentration: 1.67 mM",0.0252%
same,"p53-positive nuclei, normalised",[2]; [18],0.906%
Nc1ccc(C(=O)O)c(O)c1 (tested in a mixture with another compound),"nuclei count, normalised",[1]; [19],95.8%
same,"nuclei count, normalised",[1]; [20],101%
same,"p53-positive nuclei, normalised",[2]; concentration not given here,0.284% (inactive)
same,"p53-positive nuclei, normalised",[2]; [21],0.00463%
CCC(C)C(NC(=O)C(C(C)CC)N(C)C(C)=O)C(=O)NC(C(=O)NC(CC(C)C)C(=O)[C@@]1(C)CO1)C(C)O (stereo partly specified),"nuclei count, normalised",[1]; [3],52.8%
same,"nuclei count, normalised",[1]; [4],48.9%
same,"nuclei count, normalised",[1]; [5],47.9%
same,"nuclei count, normalised",[1]; [6],45.3%
same,"nuclei count, normalised",[1]; [7],41.4%
same,"nuclei count, normalised",[1]; [8],39.9%
same,"nuclei count, normalised",[1]; [9],38.3%
same,"nuclei count, normalised",[1]; [10],35.1%
same,"p53-positive nuclei, normalised",[2]; [11],104% (active)
same,"p53-positive nuclei, normalised",[2]; [12],100% (active)
same,"p53-positive nuclei, normalised",[2]; [13],107% (active)
same,"p53-positive nuclei, normalised",[2]; [14],106% (active)
same,"p53-positive nuclei, normalised",[2]; [15],124%
same,"p53-positive nuclei, normalised",[2]; [16],125%
same,"p53-positive nuclei, normalised",[2]; [17],127%
same,"p53-positive nuclei, normalised",[2]; [18],125%
CC(=O)N[C@@H](CC(C)C)C(=O)N1CCC(n2cc(C(C)(C)N)nn2)CC1,"nuclei count, normalised",[1]; [19],104%
same,"nuclei count, normalised",[1]; [20],109%
same,"p53-positive nuclei, normalised",[2]; concentration not given here,-0.0832% (inactive)
same,"p53-positive nuclei, normalised",[2]; [21],0.155%
